# How the values were obtained:
# Experiment in all cases: DAPPL (digital affinity profiling via proximity ligation, sequencing); 10 mM Tris-HCl pH 7.5, 50 mM NaCl, 1 mM DTT, 4% glycerol, room temperature, 30 min; GST-TFs on glutathione beads, 16-mer random dsDNA library, 0.1% formaldehyde crosslink after washing; high values mean tight binding
# FEV = biological target: T1, FEV (Homo sapiens, UniProt Q99581 1-238); conditions: protein: recombinant; tags: N-terminal GST; dsDNA, one strand shown
# T1 sequence: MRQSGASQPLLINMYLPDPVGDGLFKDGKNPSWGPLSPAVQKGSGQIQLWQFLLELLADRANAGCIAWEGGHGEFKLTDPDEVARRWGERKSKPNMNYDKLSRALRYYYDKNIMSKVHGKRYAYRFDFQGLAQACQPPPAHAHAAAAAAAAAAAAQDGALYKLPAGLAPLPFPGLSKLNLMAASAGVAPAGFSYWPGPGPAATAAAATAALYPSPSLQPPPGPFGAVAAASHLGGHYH
# In short: (§1)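 Pools of DNA-barcoded human transcription factors, expressed in yeast as GST fusions on glutathione beads and combined with a tag-only sample, were incubated with 200 nmole of a 16-mer random double-stranded DNA library. Incubation took 30 min at room temperature in Tris/NaCl/DTT/glycerol buffer and was followed by washing, 0.1% formaldehyde crosslinking, proximity ligation (BsaI/T4 ligase, 1 h, 37 °C), PCR amplification and sequencing on an Illumina NextSeq500. Binding signal is the ratio of a hexamer's read frequency for a factor to its frequency for the tag-only sample.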
# ETV5 = ETV5 (Homo sapiens, UniProt P41161 1-510); conditions: protein: recombinant; tags: N-terminal GST; dsDNA, one strand shown
# Chain of ETV5 (P41161 whole entry): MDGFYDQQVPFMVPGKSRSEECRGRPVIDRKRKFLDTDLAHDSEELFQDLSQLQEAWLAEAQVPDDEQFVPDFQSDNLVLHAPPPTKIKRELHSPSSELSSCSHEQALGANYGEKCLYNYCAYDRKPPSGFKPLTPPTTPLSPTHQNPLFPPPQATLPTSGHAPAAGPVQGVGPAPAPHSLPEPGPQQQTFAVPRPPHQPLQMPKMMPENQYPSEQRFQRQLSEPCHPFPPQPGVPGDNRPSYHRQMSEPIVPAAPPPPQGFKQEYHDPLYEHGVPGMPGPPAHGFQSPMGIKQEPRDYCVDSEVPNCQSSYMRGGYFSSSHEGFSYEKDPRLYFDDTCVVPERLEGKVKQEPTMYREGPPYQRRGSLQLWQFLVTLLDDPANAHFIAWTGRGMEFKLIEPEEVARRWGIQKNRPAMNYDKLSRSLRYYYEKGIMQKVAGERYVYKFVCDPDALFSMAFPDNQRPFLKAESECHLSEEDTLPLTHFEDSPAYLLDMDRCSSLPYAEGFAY
# In short: as §1
# HSF1 = HSF1 (Homo sapiens, UniProt Q00613 1-529); conditions: protein: recombinant; tags: N-terminal GST; chain copies: 3; dsDNA, one strand shown
# Chain of HSF1 (Q00613 whole entry): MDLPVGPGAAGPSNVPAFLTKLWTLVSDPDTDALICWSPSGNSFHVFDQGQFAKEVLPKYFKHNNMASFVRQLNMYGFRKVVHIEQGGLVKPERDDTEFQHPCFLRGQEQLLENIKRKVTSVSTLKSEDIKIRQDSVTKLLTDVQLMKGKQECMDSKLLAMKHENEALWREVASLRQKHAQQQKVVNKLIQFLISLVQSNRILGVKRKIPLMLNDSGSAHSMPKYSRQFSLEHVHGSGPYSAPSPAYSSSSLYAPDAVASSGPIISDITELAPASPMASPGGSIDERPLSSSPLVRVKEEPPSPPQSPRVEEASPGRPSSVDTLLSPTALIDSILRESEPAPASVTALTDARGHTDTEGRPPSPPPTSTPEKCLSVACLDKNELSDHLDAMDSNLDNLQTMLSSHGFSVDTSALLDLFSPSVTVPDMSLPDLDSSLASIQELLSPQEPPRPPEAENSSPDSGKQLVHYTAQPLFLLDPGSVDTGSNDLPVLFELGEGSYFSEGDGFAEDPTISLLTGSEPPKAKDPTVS
# In short: as §1
# SPIC = biological target: T2, SPIC (Homo sapiens, UniProt Q8N5J4 1-248); conditions: protein: recombinant; tags: N-terminal GST; dsDNA, one strand shown
# T2 sequence: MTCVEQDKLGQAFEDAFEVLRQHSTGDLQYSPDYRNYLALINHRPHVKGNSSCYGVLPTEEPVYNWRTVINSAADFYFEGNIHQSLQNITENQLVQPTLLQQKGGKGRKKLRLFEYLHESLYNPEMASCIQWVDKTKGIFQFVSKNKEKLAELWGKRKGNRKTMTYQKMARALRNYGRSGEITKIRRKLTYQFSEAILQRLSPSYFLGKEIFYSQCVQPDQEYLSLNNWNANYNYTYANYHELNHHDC
# In short: as §1
# ELF4 = ELF4 (Homo sapiens, UniProt Q99607 1-663); conditions: protein: recombinant; tags: N-terminal GST; dsDNA, one strand shown
# Chain of ELF4 (Q99607 whole entry): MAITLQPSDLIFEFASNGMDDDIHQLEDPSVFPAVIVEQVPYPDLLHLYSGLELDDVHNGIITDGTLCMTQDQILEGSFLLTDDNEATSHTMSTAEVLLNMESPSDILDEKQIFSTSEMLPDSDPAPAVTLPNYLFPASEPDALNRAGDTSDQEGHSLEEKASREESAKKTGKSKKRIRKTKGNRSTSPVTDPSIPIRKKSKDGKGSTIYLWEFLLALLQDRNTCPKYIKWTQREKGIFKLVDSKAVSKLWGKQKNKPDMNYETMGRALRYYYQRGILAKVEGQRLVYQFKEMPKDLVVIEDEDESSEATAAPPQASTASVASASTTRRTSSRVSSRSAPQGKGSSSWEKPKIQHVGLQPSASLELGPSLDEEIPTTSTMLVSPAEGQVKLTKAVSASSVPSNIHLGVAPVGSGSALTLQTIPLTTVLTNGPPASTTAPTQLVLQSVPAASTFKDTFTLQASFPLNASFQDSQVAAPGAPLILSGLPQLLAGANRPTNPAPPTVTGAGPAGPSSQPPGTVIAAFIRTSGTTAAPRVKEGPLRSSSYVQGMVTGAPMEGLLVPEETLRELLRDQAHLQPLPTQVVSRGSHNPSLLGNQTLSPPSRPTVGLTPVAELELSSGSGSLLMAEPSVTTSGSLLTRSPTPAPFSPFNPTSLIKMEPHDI
# In short: as §1
# ELK4 = biological target: T3, ELK4 (Homo sapiens, UniProt P28324-2 1-405); conditions: protein: recombinant; tags: N-terminal GST; dsDNA, one strand shown
# T3 sequence: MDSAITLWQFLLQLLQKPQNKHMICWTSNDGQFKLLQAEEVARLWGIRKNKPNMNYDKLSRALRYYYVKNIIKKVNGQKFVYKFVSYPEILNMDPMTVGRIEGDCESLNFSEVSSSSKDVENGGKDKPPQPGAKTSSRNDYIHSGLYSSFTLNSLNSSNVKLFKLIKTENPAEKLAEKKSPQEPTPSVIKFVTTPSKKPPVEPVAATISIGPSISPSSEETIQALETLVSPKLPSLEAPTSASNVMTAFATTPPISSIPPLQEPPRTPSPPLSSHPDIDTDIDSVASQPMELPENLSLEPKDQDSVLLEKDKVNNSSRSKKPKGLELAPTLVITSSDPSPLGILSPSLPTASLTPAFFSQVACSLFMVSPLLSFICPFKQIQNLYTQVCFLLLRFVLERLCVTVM
# In short: as §1
# ETV2 = biological target: T4, ETV2 (Homo sapiens, UniProt O00321 1-342); conditions: protein: recombinant; tags: N-terminal GST; dsDNA, one strand shown
# T4 sequence: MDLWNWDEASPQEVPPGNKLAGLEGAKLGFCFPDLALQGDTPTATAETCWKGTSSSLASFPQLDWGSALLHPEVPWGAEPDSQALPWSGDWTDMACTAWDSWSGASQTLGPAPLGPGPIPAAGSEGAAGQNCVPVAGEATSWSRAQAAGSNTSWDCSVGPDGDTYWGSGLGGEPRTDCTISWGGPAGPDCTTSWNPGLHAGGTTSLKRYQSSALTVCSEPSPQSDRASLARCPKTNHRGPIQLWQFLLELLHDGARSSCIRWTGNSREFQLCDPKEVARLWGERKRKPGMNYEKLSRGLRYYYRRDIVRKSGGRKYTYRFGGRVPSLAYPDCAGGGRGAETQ
# In short: as §1
# ELF3 = biological target: T5, ELF3 (Homo sapiens, UniProt P78545 1-371); conditions: protein: recombinant; tags: N-terminal GST; dsDNA, one strand shown
# T5 sequence: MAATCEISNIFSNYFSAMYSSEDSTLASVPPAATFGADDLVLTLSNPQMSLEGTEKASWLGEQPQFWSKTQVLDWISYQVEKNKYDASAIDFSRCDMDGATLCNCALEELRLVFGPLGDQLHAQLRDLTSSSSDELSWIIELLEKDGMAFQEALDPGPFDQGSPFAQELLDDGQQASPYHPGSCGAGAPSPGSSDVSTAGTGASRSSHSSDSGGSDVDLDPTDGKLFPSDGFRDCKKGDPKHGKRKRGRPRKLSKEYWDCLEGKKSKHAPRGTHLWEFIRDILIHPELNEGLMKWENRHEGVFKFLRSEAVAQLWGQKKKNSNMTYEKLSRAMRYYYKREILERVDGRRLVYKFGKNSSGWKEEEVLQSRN
# In short: as §1
# CRX = CRX (Homo sapiens, UniProt O43186 1-299); conditions: protein: recombinant; tags: N-terminal GST; dsDNA, one strand shown
# Chain of CRX (O43186 whole entry): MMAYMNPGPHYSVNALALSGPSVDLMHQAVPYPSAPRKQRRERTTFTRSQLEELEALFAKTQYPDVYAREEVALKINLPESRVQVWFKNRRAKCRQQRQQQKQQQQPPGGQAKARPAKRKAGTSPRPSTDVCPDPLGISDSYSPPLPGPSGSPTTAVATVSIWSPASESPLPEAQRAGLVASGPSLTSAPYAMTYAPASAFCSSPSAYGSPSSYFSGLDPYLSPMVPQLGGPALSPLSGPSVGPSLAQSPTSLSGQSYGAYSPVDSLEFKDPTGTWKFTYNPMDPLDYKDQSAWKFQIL
# In short: as §1
# ETV1 = ETV1 (Homo sapiens, UniProt P50549 1-477); conditions: protein: recombinant; tags: N-terminal GST; dsDNA, one strand shown
# Chain of ETV1 (P50549 whole entry): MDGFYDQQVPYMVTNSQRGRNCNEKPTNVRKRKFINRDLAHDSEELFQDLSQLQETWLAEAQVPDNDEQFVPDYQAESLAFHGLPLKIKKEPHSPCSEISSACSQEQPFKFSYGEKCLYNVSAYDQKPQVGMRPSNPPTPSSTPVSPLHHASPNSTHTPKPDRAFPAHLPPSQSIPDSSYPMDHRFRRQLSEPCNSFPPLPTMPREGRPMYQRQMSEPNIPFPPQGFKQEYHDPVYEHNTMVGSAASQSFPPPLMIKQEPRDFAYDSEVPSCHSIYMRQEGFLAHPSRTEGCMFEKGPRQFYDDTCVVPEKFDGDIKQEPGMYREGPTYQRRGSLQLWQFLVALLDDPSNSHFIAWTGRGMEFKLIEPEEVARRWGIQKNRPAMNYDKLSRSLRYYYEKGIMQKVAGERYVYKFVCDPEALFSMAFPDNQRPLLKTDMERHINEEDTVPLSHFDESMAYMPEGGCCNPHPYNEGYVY
# In short: as §1
# ERF = biological target: T6, ERF (Homo sapiens, UniProt P50548 1-548); conditions: protein: recombinant; tags: N-terminal GST; dsDNA, one strand shown
# T6 sequence: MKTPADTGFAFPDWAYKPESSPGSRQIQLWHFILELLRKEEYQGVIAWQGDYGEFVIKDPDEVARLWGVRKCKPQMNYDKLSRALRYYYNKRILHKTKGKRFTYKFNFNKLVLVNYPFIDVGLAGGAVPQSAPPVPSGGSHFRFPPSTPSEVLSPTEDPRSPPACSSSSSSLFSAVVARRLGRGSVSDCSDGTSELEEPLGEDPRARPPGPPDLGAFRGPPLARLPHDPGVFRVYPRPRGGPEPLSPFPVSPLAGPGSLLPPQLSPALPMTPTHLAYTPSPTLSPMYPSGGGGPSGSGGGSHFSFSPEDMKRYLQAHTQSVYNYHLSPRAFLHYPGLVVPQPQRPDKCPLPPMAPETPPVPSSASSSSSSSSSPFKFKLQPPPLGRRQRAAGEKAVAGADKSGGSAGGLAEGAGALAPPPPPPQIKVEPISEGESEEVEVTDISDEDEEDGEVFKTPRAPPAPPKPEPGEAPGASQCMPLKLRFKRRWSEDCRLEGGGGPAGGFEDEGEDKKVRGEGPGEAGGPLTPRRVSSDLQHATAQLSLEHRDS
# In short: as §1
# ETV3L = biological target: T7, ETV3L (Homo sapiens, UniProt Q6ZN32 1-361); conditions: protein: recombinant; tags: N-terminal GST; dsDNA, one strand shown
# T7 sequence: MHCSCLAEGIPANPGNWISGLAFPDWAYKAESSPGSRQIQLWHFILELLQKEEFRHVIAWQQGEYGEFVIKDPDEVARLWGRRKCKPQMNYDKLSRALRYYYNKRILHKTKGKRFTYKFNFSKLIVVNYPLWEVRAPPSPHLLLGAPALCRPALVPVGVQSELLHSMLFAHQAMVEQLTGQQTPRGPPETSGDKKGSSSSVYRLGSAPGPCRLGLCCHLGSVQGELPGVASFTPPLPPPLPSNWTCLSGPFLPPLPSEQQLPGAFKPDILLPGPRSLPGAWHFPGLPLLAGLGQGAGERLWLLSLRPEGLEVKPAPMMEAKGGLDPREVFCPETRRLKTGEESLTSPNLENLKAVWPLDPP
# In short: as §1
# ETS2 = biological target: T8, ETS2 (Homo sapiens, UniProt P15036 1-469); conditions: protein: recombinant; tags: N-terminal GST; dsDNA, one strand shown
# T8 sequence: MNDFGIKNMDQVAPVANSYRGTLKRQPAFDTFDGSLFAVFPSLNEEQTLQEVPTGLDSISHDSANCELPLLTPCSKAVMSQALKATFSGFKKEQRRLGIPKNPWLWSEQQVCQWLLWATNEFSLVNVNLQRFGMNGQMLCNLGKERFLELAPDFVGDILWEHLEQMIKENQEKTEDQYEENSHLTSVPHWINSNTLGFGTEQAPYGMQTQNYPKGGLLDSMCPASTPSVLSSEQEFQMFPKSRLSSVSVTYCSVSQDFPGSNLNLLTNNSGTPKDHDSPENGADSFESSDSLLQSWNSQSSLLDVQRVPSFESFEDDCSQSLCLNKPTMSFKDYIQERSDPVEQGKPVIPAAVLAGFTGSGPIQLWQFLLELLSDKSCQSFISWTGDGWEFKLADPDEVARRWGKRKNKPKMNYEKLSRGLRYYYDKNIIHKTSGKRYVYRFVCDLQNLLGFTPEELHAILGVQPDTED
# In short: as §1
# SPDEF = biological target: T9, SPDEF (Homo sapiens, UniProt O95238 1-335); conditions: protein: recombinant; tags: N-terminal GST; dsDNA, one strand shown
# T9 sequence: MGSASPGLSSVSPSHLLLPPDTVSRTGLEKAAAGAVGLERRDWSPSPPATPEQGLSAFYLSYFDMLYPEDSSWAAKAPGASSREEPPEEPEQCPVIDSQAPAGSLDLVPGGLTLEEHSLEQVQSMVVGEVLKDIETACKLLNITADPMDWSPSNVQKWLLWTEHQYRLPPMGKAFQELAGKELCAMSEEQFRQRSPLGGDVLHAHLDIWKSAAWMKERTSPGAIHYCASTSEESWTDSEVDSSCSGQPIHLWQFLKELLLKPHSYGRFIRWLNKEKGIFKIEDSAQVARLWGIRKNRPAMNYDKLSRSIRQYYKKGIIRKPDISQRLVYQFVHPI
# In short: as §1
# ETV7 = biological target: T10, ETV7 (Homo sapiens, UniProt Q9Y603 1-341); conditions: protein: recombinant; tags: N-terminal GST; dsDNA, one strand shown
# T10 sequence: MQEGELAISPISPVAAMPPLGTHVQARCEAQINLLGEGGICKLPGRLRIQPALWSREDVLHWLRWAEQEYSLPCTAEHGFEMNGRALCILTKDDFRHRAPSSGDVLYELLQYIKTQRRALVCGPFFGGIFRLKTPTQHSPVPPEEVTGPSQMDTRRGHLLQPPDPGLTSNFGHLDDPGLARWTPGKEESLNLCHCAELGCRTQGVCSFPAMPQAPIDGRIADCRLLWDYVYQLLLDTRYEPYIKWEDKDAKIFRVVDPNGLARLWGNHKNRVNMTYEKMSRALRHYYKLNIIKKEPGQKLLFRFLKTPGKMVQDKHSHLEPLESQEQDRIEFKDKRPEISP
# In short: as §1
# ELF5 = biological target: T11, ELF5 (Homo sapiens, UniProt Q9UKW6-2 1-255); conditions: protein: recombinant; tags: N-terminal GST; dsDNA, one strand shown
# T11 sequence: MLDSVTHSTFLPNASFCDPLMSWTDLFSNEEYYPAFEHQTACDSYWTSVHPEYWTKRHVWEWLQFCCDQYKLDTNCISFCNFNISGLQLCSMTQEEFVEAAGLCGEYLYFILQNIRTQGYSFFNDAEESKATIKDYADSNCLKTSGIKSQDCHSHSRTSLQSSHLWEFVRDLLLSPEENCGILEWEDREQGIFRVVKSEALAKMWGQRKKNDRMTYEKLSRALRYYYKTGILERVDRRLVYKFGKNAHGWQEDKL
# In short: as §1
# ETV3 = biological target: T12, ETV3 (Homo sapiens, UniProt P41162-2 1-143); conditions: protein: recombinant; tags: N-terminal GST; dsDNA, one strand shown
# T12 sequence: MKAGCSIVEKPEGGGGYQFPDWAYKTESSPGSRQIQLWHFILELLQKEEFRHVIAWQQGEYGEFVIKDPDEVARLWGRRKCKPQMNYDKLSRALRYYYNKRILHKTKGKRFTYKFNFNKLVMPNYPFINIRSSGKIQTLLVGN
# In short: as §1
# ETV6 = ETV6 (Homo sapiens, UniProt P41212 1-452); conditions: protein: recombinant; tags: N-terminal GST; dsDNA, one strand shown
# Chain of ETV6 (P41212 whole entry): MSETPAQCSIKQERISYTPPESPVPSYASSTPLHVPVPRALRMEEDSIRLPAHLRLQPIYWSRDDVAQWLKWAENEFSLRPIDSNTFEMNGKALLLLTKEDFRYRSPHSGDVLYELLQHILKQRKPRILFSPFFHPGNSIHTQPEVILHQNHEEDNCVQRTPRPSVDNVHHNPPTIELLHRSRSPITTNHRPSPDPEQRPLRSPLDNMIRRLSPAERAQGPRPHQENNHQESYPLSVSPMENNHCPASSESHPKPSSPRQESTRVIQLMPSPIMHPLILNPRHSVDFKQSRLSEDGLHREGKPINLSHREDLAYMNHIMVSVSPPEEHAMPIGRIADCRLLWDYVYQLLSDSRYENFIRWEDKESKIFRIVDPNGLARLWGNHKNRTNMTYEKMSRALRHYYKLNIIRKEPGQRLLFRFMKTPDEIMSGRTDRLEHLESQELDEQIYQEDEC
# In short: as §1
sequence,measurement,setting,value
CGAATA,binding signal,FEV,"1.16 fold enrichment (6-mer frequency, TF over GST control)"
same,binding signal,ETV5,"1.07 fold enrichment (6-mer frequency, TF over GST control)"
same,binding signal,HSF1,"1.87 fold enrichment (6-mer frequency, TF over GST control)"
same,binding signal,SPIC,"1.26 fold enrichment (6-mer frequency, TF over GST control)"
same,binding signal,ELF4,"1.11 fold enrichment (6-mer frequency, TF over GST control)"
same,binding signal,ELK4,"1.25 fold enrichment (6-mer frequency, TF over GST control)"
same,binding signal,ETV2,"1.29 fold enrichment (6-mer frequency, TF over GST control)"
same,binding signal,ELF3,"1.07 fold enrichment (6-mer frequency, TF over GST control)"
same,binding signal,CRX,"1.31 fold enrichment (6-mer frequency, TF over GST control)"
same,binding signal,ETV1,"1.19 fold enrichment (6-mer frequency, TF over GST control)"
same,binding signal,ERF,"1.19 fold enrichment (6-mer frequency, TF over GST control)"
same,binding signal,ETV3L,"1.2 fold enrichment (6-mer frequency, TF over GST control)"
same,binding signal,ETS2,"1.12 fold enrichment (6-mer frequency, TF over GST control)"
same,binding signal,SPDEF,"1.1 fold enrichment (6-mer frequency, TF over GST control)"
same,binding signal,ETV7,"1.18 fold enrichment (6-mer frequency, TF over GST control)"
same,binding signal,ELF5,"1.11 fold enrichment (6-mer frequency, TF over GST control)"
same,binding signal,ETV3,"1.21 fold enrichment (6-mer frequency, TF over GST control)"
same,binding signal,ETV6,"1.18 fold enrichment (6-mer frequency, TF over GST control)"

# — publication PMC7862700, “An all-to-all approach to the identification of sequence-specific readers for epigenetic DNA modifications on cytosine”
